Test [1] can be described thus: NCI Yeast Anticancer Drug Screen. Data for the rad50 strain (AID 155).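 Further: 0% = growth of vehicle-only cultures of the same strain.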 The conditions noted are these: S. cerevisiae rad50 strain growth inhibition; at 50.0 µM; stronger effect = higher value. An outline of the steps: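 Yeast carrying a defined DNA repair defect were exposed to test compounds, and growth was compared with vehicle-treated controls to give percent inhibition.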

A short description of test [2]: NCI Yeast Anticancer Drug Screen. Data for the mec2-1 strain (AID 157). To be noted: S. cerevisiae mec2-1 strain, at 50.0 µM, stronger effect = higher value. The essentials: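 Strain: mec2-1 (DNA repair/cell cycle alteration). Compound exposure, then growth measured; inhibition expressed relative to vehicle.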
Test [3] can be described thus: NCI Yeast Anticancer Drug Screen. Data for the sgs1 mgt1 strain (AID 161).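 Further: 0% = growth of cultures given vehicle only.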 The conditions noted are these: S. cerevisiae sgs1 mgt1 strain, at 50.0 µM, stronger effect = higher value. An outline of the steps:
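Mutant yeast exposed to compound; growth scored against vehicle-only wells.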

Test [4] can be described thus: NCI Yeast Anticancer Drug Screen. Data for the cln2 rad14 strain (AID 165).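 Further: 0% = growth equal to vehicle treated cultures.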 The conditions noted are these: S. cerevisiae cln2 rad14 strain, at 50.0 µM, stronger effect = higher value. The essentials: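 Compounds are applied to the cln2 rad14 yeast strain, and growth is then compared with that of vehicle-treated cultures to give inhibition.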
A short description of test [5]: NCI Yeast Anticancer Drug Screen. Data for the bub3 strain (AID 167). To be noted: S. cerevisiae bub3 mutant strain, at 50.0 µM, stronger effect = higher value. The essentials: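 Compounds were applied to a genetically altered yeast strain carrying a cell-cycle control defect. Growth inhibition was scored against vehicle-treated controls.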
Test [6] is described as follows: NCI Yeast Anticancer Drug Screen. Data for the mlh1 rad18 strain (AID 175). The conditions noted are these: S. cerevisiae mlh1 rad18 strain growth inhibition; at 50.0 µM; stronger effect = higher value. The essentials: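 Read-out is yeast growth inhibition, calculated against vehicle-only controls. The compound was applied to a strain engineered with DNA damage repair alterations.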

About 79,000 compounds went through this panel and 15% of them were active in at least one assay; those are over-represented in the sample as a whole. Unmarked numbers belong to inactive results. Activity calls are given as the source filed them. No stated cut-off is given here; in the data, active means growth inhibition above about 70%; inactive means the rest.

As for `NCCn1ccnc1`, the growth inhibition is 13.3% in test [1]; 1.7% in test [2]; -1.75% in test [3]; -19.8% in test [4]; -3.15% in test [5]; 1.4% in test [6].

Take `CCC(=O)C(CC)Cc1ccc(OC)c(OC)c1` (stereo unspecified): the growth inhibition in test [1] is 1.4%; in test [2], -15.9%; in test [3], -11.8%; in test [4], -5.55%; in test [5] it was 6.55%; in test [6], 2.25%.

`COC(=O)CCC(=O)c1cc(OC)c2cc3ccccc3cc2c1OC`: the growth inhibition in test [1] was 9.2%; in test [2] it was -10.4%; in test [3], -2.55%; in test [4], 5.75%; in test [5], -17.4%; in test [6], -15.6%.

For `Cc1ccc2c(c1)C(=O)c1ccccc1C2=O`, the growth inhibition in test [1] was 7.8%; in test [2] it was 1.05%; in test [3], 1.9%; in test [4], 11.9%; in test [5], 52%; in test [6], 6%.

As to `O=c1[nH]c2ccccc2c(=O)n1CCCN1CCN(c2cccc(Cl)c2)CC1`, the growth inhibition in test [1] is 22%; in test [2] it was 12.4%; in test [3], 33.8%; in test [4], -23.4%; in test [5], 15.8%; in test [6], 14.8%.

On to `Cn1cnc(N)c1C(N)=S`, for which the growth inhibition is 4.65% in test [1]; 7.5% in test [2]; -8.6% in test [3]; -8.55% in test [4]; 7.9% in test [5]; 1.1% in test [6].

On to `COc1cccc(/C=N/O)c1OC`, for which the growth inhibition is 6.75% in test [1]; 4.25% in test [2]; 2.6% in test [3]; 8.55% in test [4]; -1.85% in test [5]; 2% in test [6].

Regarding `CC(C)CCN(C(=O)CCl)c1ccccc1`, the growth inhibition in test [1] is 59%; in test [2], 32.6%; in test [3] it was 52.4%; in test [4], 15.1%; in test [5] it was 33.5%; in test [6], 63.8%.

`CC1CCCCN1Cc1ccccc1COC(=O)c1cccc(Br)c1` (stereo unspecified): the growth inhibition is 32.5% in test [1]; -1.65% in test [2]; 43.3% in test [3]; -16.9% in test [4]; 16.1% in test [5]; 2.4% in test [6].

Take `CCOC(=O)[C@H](Cc1ccccc1)NC(=O)c1nc[nH]c1[N+](=O)[O-]`: the growth inhibition is -10.1% in test [1]; -9.25% in test [2]; -31.1% in test [3]; 5.6% in test [4]; 1.2% in test [5]; -34% in test [6].

`CC1OC(OC2C(OC3C(OC4CCC5(C)C(CCC6(C)C5CC=C5C7CC(C)(C)CCC7(C(=O)O)CCC56C)C4(C)C)OCC(O)C3O)OC(CO)C(O)C2O)C(O)C(O)C1O` (stereo unspecified): the growth inhibition is 92.8% (active) in test [1]; 94.4% (active) in test [2]; 94.3% (active) in test [3]; 92.3% (active) in test [4]; 93.8% (active) in test [5]; 93.8% (active) in test [6].

As for `OCCCOCc1ccccc1`, the growth inhibition was 39.8% in test [1]; 27.4% in test [2]; 30.9% in test [3]; 30.3% in test [4]; 17.5% in test [5]; 12.2% in test [6].

Turning to `CCCCc1c2c(nc3c1CCc1cc4c(nc1-3)-c1nc3c(c(CCCC)c1CC4)CCC/C3=C\c1ccccc1)/C(=C/c1ccccc1)CCC2`, the growth inhibition in test [1] was 16.6%; in test [2] it was 3.2%; in test [3], -0.25%; in test [4], 5.4%; in test [5] it was 5.05%; in test [6], 2.8%.

`c1ccc(-c2nc(-c3nn[nH]n3)c3ccccc3n2)cc1`: the growth inhibition in test [1] was -1.2%; in test [2], 13.7%; in test [3] it was 2.85%; in test [4], -19.6%; in test [5] it was 14.5%; in test [6], 20.8%.

Consider `Cc1cc2c(=O)[nH]c(=S)[nH]c2cn1`, for which the growth inhibition in test [1] is 8%; in test [2] it was 7%; in test [3], -11.4%; in test [4] it was -0.35%; in test [5] it was 6.8%; in test [6], -3.6%.

For the compound `ClCC1OC1CCl` (stereo unspecified), the growth inhibition in test [1] is 22.1%; in test [2], 3.05%; in test [3], 1.1%; in test [4], -10.6%; in test [5], 9.8%; in test [6], 1.95%.

In the case of `Cc1ccc(OCC(O)CN2CCN(c3ccc(C)cc3)CC2)cc1` (stereo unspecified), the growth inhibition in test [1] was 26.6%; in test [2] it was -10.4%; in test [3], 36%; in test [4], -35.7%; in test [5], 4.55%; in test [6], 0.05%.

Turning to `COC(=O)C(Cc1nc2ccccc2[nH]c1=O)C(NO)C(=O)Nc1c(Cl)cc([N+](=O)[O-])cc1Cl` (stereo unspecified), the growth inhibition was -3.85% in test [1]; -7.4% in test [2]; 36.6% in test [3]; 10.2% in test [4]; 22.2% in test [5]; -1.75% in test [6].

On to `CCOc1ccccc1NC(=O)C(=O)c1c(O)c2ccc(O)cc2oc1=O`, for which the growth inhibition in test [1] was 25.7%; in test [2] it was 9.55%; in test [3], 4.8%; in test [4] it was 1.8%; in test [5], -3.25%; in test [6], -1.75%.

In the case of `Cc1oc2ccccc2c(=O)c1Cn1cnc2ccc([N+](=O)[O-])cc21`, the growth inhibition in test [1] is -0.45%; in test [2], 10.3%; in test [3] it was 21.5%; in test [4], 11.8%; in test [5] it was 5.85%; in test [6], 10.1%.

Regarding `CCN(CC)CCC1CCCCN1CC(=O)N1c2cc(Cl)ccc2NC(=O)CC1C` (stereo unspecified), the growth inhibition in test [1] is 24.9%; in test [2], 0.8%; in test [3] it was 15.1%; in test [4], -6.45%; in test [5], 1.3%; in test [6], 20.6%.
